# Laboratory results: PubChem BioAssay (EPA / NIEHS)
# Several values for one entry are separate records, joined by “and”; a condition that tells them apart may be missing. Equal values may be shown once. A structure can be active in one record and inactive in another. Activity calls are given as the source filed them. The calls were made as follows: active = hit-call score of the fitted dose curve at least 0.9, where 1 is the maximum; inactive = score below 0.9.
# Assay: ATG_NF_kB_CIS: Attagene CIS-FACTORIAL HepG2 Assay for human Nuclear Factor Kappa B (NF-kB) (AID 2282991)
# Conditions: HepG2 Attagene cis-factorial NF-kB reporter mRNA; actives raise or lower the signal
# Summary of the method: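 Endpoint from a 52-component multiplexed HepG2 reporter panel: cis-regulated transcription units transiently transfected, 24 h dosing, reporter mRNA quantified by RT-PCR and capillary electrophoresis, scored as increase or decrease against DMSO.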
Compound,outcome,AC50
O=[N+]([O-])c1cc(Cl)ccc1Cl,inactive,
FC(F)(F)c1ccc(Cl)cc1,inactive,
CC(O)C(F)(F)C(F)(F)F (stereo not given),inactive,
Clc1ccc(Oc2ccccc2)cc1,inactive,
O=C(O)C(F)(F)C(F)(F)C(=O)O,inactive,
O=S1(=O)OCC2C(CO1)C1(Cl)C(Cl)=C(Cl)C2(Cl)C1(Cl)Cl (stereo not given),,8.15 µM (active)
CNC(=O)Oc1ccc(N(C)C)c(C)c1,inactive,
O=c1[nH]c2ccccc2c(=O)o1,inactive,
O=NN1CCCC1,inactive,
COC(N)=O,inactive,
c1ccc(OP(Oc2ccccc2)Oc2ccccc2)cc1,inactive,
CC(C)CBr,inactive,
CCCCc1ccc(O)cc1,inactive,
OCC(F)(F)OC(F)(F)C(F)(F)OC(F)(F)C(F)(F)OC(F)(F)F,inactive,
NNC(N)=S,inactive,
C/C(=N\NC(=O)Nc1cc(F)cc(F)c1)c1ncccc1C(=O)O,inactive,
CC(O)C#N (stereo not given),inactive,
N#C/C=C/c1ccccc1,inactive,
CC(=O)CCc1ccc2c(c1)OCO2,inactive,
C=CC(=O)OCC(F)(F)C(F)F,,76 µM (active)

Compound,outcome,AC50
O=S(=O)(F)C(F)(F)C(F)(F)C(F)(F)C(F)(F)C(F)(F)C(F)(F)C(F)(F)C(F)(F)F,inactive,
Oc1ccccc1Br,inactive,
CC1=C(C(=O)Nc2ccccc2)S(=O)(=O)CCO1,,122 µM (active)
O=S(=O)(c1ccc(O)cc1)c1ccc(O)cc1,inactive,
Cc1ccc(C(=O)Cl)cc1,inactive,
CCN(CC)C1CCCCC1,inactive,
Cc1cc(C)c(C(=O)P(=O)(c2ccccc2)c2ccccc2)c(C)c1,inactive,
CC1(C)CN=C(NN=C(/C=C/c2ccc(C(F)(F)F)cc2)/C=C/c2ccc(C(F)(F)F)cc2)NC1,inactive,
O=C(CBr)OCc1ccccc1,inactive,
N#Cc1ccc(O)cc1,inactive,
CO/N=C(/C(=O)OC)c1ccccc1COc1ccccc1C,inactive,
O=P(OCC(Br)CBr)(OCC(Br)CBr)OCC(Br)CBr (stereo not given),inactive,
Oc1ccc(I)cc1,inactive,
CCCCN(CC)C(=O)SCCC,inactive,
Cn1[nH]nnc1=S,inactive,
CC(=O)c1ccc(-c2ccccc2)cc1,inactive,
C=C(C)C(=O)OCC1CO1 (stereo not given),inactive,
CCCCCCCc1ccc(O)cc1,inactive,
COC(=O)C(F)(F)C(F)(F)OC(F)(C(F)(F)F)C(F)(F)OC(F)=C(F)F (stereo not given),inactive,

# Assay: ATG_NRF2_ARE_CIS: Attagene CIS-FACTORIAL HepG2 Assay for human Nuclear Factor Erythroid 2 Related Factor 2 (NFR2) response to Antioxidant Response Elements (ARE) (AID 2282992);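 as to AC50: reporter mRNA level measured by RT-PCR and capillary electrophoresis fluorescence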
# Conditions: HepG2 Attagene ARE/NRF2 reporter, transcription factor activity; actives raise or lower the signal
# Summary of the method: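 Cis-factorial assay: transfected HepG2 reporter library, 24 h dosing, mRNA readout via RT-PCR/CE; DMSO-referenced bidirectional analysis.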
Compound,outcome,AC50
O=[N+]([O-])c1cc(Cl)ccc1Cl,inactive,
FC(F)(F)c1ccc(Cl)cc1,inactive,
CC(O)C(F)(F)C(F)(F)F (stereo not given),inactive,
Clc1ccc(Oc2ccccc2)cc1,,177 µM (active)
O=C(O)C(F)(F)C(F)(F)C(=O)O,inactive,
O=S1(=O)OCC2C(CO1)C1(Cl)C(Cl)=C(Cl)C2(Cl)C1(Cl)Cl (stereo not given),,44.5 µM (active)
CNC(=O)Oc1ccc(N(C)C)c(C)c1,inactive,
O=c1[nH]c2ccccc2c(=O)o1,inactive,
O=NN1CCCC1,inactive,
COC(N)=O,inactive,
c1ccc(OP(Oc2ccccc2)Oc2ccccc2)cc1,inactive,
CC(C)CBr,inactive,
CCCCc1ccc(O)cc1,,66.7 µM (active)
OCC(F)(F)OC(F)(F)C(F)(F)OC(F)(F)C(F)(F)OC(F)(F)F,inactive,
NNC(N)=S,inactive,
C/C(=N\NC(=O)Nc1cc(F)cc(F)c1)c1ncccc1C(=O)O,inactive,
CC(O)C#N (stereo not given),inactive,
N#C/C=C/c1ccccc1,inactive,
CC(=O)CCc1ccc2c(c1)OCO2,inactive,
C=CC(=O)OCC(F)(F)C(F)F,,50.3 µM (active)

Compound,outcome,AC50
O=S(=O)(F)C(F)(F)C(F)(F)C(F)(F)C(F)(F)C(F)(F)C(F)(F)C(F)(F)C(F)(F)F,inactive,63.6 µM (active)
Oc1ccccc1Br,inactive,
CC1=C(C(=O)Nc2ccccc2)S(=O)(=O)CCO1,,2.92 µM (active)
O=S(=O)(c1ccc(O)cc1)c1ccc(O)cc1,inactive,
Cc1ccc(C(=O)Cl)cc1,inactive,
CCN(CC)C1CCCCC1,inactive,
Cc1cc(C)c(C(=O)P(=O)(c2ccccc2)c2ccccc2)c(C)c1,,4.78 µM (active)
CC1(C)CN=C(NN=C(/C=C/c2ccc(C(F)(F)F)cc2)/C=C/c2ccc(C(F)(F)F)cc2)NC1,,3.06 µM (active)
O=C(CBr)OCc1ccccc1,,67.8 µM (active)
N#Cc1ccc(O)cc1,inactive,
CO/N=C(/C(=O)OC)c1ccccc1COc1ccccc1C,,3.96 µM (active)
O=P(OCC(Br)CBr)(OCC(Br)CBr)OCC(Br)CBr (stereo not given),,23.4 µM (active)
Oc1ccc(I)cc1,,67.3 µM (active)
CCCCN(CC)C(=O)SCCC,inactive,
Cn1[nH]nnc1=S,inactive,
CC(=O)c1ccc(-c2ccccc2)cc1,inactive,
C=C(C)C(=O)OCC1CO1 (stereo not given),,42.9 µM (active)
CCCCCCCc1ccc(O)cc1,inactive,14.1 µM (active) and 7.28 µM (active) and 7.2 µM (active)
COC(=O)C(F)(F)C(F)(F)OC(F)(C(F)(F)F)C(F)(F)OC(F)=C(F)F (stereo not given),,4.38 µM (active) and 10.3 µM (active) and 5.16 µM (active)
